Compound activity as filed in PubChem.
Furin inh – inhibitors of human furin. purified furin, fluorogenic substrate cleavage. hit rate 0.061% among 220,000. AID 463115. P09958. inhibition, % at 20 µM or 30 µM; in the data active = inhibition above about 25%
Target sequence (P09958 108-714 limits assumed): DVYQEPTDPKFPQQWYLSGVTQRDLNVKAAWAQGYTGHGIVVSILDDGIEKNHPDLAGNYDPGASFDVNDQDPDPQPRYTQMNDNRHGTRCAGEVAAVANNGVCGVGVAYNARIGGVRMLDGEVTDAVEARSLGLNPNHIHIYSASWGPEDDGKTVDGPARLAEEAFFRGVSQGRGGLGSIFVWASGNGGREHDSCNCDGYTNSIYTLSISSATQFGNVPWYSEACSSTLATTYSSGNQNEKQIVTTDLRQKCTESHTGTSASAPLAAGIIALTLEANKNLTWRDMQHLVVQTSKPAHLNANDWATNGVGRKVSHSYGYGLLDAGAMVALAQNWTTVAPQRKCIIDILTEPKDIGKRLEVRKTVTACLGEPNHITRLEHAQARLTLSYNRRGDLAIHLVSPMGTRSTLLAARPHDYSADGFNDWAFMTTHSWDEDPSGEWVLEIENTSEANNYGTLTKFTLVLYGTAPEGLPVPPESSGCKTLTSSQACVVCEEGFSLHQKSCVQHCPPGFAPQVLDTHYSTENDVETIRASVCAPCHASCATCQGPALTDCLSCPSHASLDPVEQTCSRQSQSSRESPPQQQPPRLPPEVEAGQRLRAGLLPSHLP
PKD1 kinase inh – blocks activity of human protein kinase D1. inhibition, % (concentration not given with the values). PKD1 kinase fluorescence polarization assay. AID 797. Q15139. hit rate 0.056% among 200,000; in the data active = inhibition above about 50%
FAS TE block – blocks the thioesterase domain of human fatty acid synthase; P49327; recombinant FAS-TE, OMFH fluorogenic substrate, fluorescence endpoint; inhibition, % at 15 µM; hit rate 0.67% among 360,000; AID 602261;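 active = compounds whose normalised, plate-corrected inhibition of enzyme fluorescence in the single-dose primary screen is 50% or more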
p97 ATPase inh – inhibitors of human p97 ATPase; P55072; recombinant p97 ATPase, Kinase-Glo ATP luminescence, 3 h; inhibition, % at 8 µM; hit rate 0.42% among 220,000; in the data active = inhibition above about 15%
UBC9 SUMO inh – SUMOylation inhibition; P63279; HTRF SUMOylation assay, SAE1/SAE2 + UBC9, in vitro; inhibition, % at 35 µM; hit rate 0.36% among 290,000; in the data active = inhibition above about 50%, passing the limit was not always enough
DTT redox prof – compounds producing H2O2 with reducing agent – biochemical, NIH compound library profiling, artefact control for MLSCN library redox annotation, primary screen. DTT-dependent redox cycling H2O2, phenol red/HRP absorbance; 100% = 100 µM peroxide control, 0% = buffer. activation, % at 10 µM. hit rate 0.03% among 200,000. AID 878;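 active = activation of at least 50% relative to the plate's high and low controls in the primary single-dose screen; inactive = activation below 50%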;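 note: compound incubated with DTT at 0.8 mM final as the reducing agent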
Hits are given with their value; - = inactive; . = no result shown. Hits are enriched below; roughly 1.2% of the tested compounds scored in any of these assays.

SMILES | Furin inh | PKD1 kinase inh | FAS TE block | p97 ATPase inh | UBC9 SUMO inh | DTT redox prof
Cc1occc1C(=O)NCCCCc1ccccc1 | - | - | - | - | - | -
NC(=O)Cn1nnc(-c2ccc(C(F)(F)F)cc2)n1 | 26.2 | - | - | - | - | -
CCCN(CC(=O)Nc1ccccc1C)CC(=O)Nc1ccc(Br)cc1F | . | . | - | . | - | .
Oc1cc2c(cc1O)C1c3ccc(O)c(O)c3OCC1(O)C2 (configuration not stated) | - | - | - | 15 | - | -
CC(=O)N1c2c(cc(Br)cc2S(=O)(=O)NCc2ccc3c(c2)OCO3)CC1C (configuration not stated) | - | - | - | - | 92 | -
CCN1CCN(c2ccc(NC(=O)c3cc(S(=O)(=O)N4CCCC4)ccc3Cl)cc2)CC1 | . | . | - | . | . | .
COc1cc2c(cc1NC(=O)CN1C(=O)NC3(CCc4ccccc43)C1=O)oc1ccccc12 (configuration not stated) | - | - | 55 | - | - | -
COCCN(CCOC)Cc1cc(=O)oc2cc(C)c(C)cc12 | . | . | - | . | . | .
CC1CCN(Cc2c(C(=O)N/N=C/c3ccccc3O)nnn2-c2nonc2N)CC1 | . | . | - | . | 54.4 | .
Cc1cc(C)cc(NC(=O)CCn2ccnc2)c1 | . | . | - | . | - | .
CC(=O)NC(CC(=O)OCC(=O)N1CCN(S(=O)(=O)c2ccc(Cl)cc2)CC1)c1ccccc1 (configuration not stated) | . | . | - | . | . | .
CC(C)N1C(=O)C(=O)N(CC(=O)N(C)c2ccccc2)C1=O | . | . | - | . | . | .
CCNc1ccc(S(=O)(=O)N(C)C)cc1NCC(=O)Nc1ccccc1F | - | - | - | - | - | -
O=C(CCN1C(=O)c2ccccc2C1=O)N(CCO)Cc1ccccc1 | 26.6 | - | - | - | - | -
O=C(NNc1ccccc1)NC(Cc1ccccc1)C(=O)O (configuration not stated) | . | . | - | . | . | .
O=C(c1ccccc1)c1ccc2nc(-c3ccco3)c(-c3ccco3)nc2c1 | - | - | - | - | 95 | -
O=C1N/C(=N/N=C/c2ccccc2O)SC1Cc1ccc(F)cc1 (configuration not stated) | - | . | - | - | 61 | .
O=C(O[C@@H]1Cc2c(O)cc(O)cc2O[C@@H]1c1cc(O)c(O)c(O)c1)c1cc(O)c(O)c(O)c1 | . | . | . | 42 | - | .
O=C(Nc1ccccc1)Nc1ccno1 | - | . | - | - | 57.3 | .
N=C1/C(=C/c2cccn2Cc2ccc(Cl)cc2)C(=O)N=C2SC=CN12 | - | - | - | - | 50.2 | -
Cc1cc(OC(C(=O)O)c2ccccc2)c2c(C)c(Cc3ccccc3)c(=O)oc2c1 (configuration not stated) | - | . | - | - | 51 | .
COCCCNC(CC(=O)Nc1ccccc1C(=O)OC)C(=O)O (configuration not stated) | 28.1 | - | . | - | . | -
COc1ccccc1S(=O)(=O)N(C)C[C@H]1OCc2cn(nn2)CCCC(=O)N([C@@H](C)CO)C[C@@H]1C | . | . | - | . | . | .
COc1ccc(-c2ccc(C#N)c(SCC(=O)Nc3sc4c(c3C#N)CCC4)n2)cc1OC | - | - | - | - | 52 | -
COc1ccc(O)c(/C=C(\C#N)C(=O)Nc2ccccn2)c1 | . | . | - | . | - | .
SMILES | Furin inh | PKD1 kinase inh | FAS TE block | p97 ATPase inh | UBC9 SUMO inh | DTT redox prof
CCCCn1nc2cc(C(=O)NCc3cc(C(F)(F)F)cc(C(F)(F)F)c3)ccc2c1OC | - | - | - | - | - | -
CCc1cc2c(=O)c(Oc3ccccc3F)c(C)oc2c(CN(C)C)c1O | - | - | - | - | 64 | -
O=C(Cc1ccccc1)Nc1ccc2c(c1)CCC2 | - | - | - | - | - | -
COc1cc(NC(=O)c2ccccc2)c(OC)cc1Cl | 27 | - | - | - | - | -
CCN1C(=O)[C@H]2[C@@H](c3ccc(C)cc3)N3C(=O)N(c4cccc(Cl)c4)C(=O)[C@@]3(Cc3ccccc3)[C@H]2C1=O | . | . | - | . | . | .
Cc1csc(SCCn2c(N3CCCC3)nc3c2c(=O)[nH]c(=O)n3C)n1 | - | - | - | 14.5 | - | -
Cc1ccc(-c2nc3cc(N)ccc3o2)cc1 | - | - | - | - | 52 | -
Oc1c(Br)cc(Br)cc1CNc1cccc2cccnc12 | . | . | - | . | 75 | .
O=C1CC(N2CCC(c3nc4ccccc4o3)CC2)C(=O)N1Cc1cccs1 (configuration not stated) | 27 | - | - | - | - | -
O=C(NCCN1CCCCC1)Nc1ccc(F)cc1F | . | . | - | . | - | .
CCn1c(SCc2nc3sc(C(=O)O)c(C)c3c(=O)[nH]2)nc2ccccc21 | - | - | - | - | 55 | -
Cc1cc(OC(C)C(=O)NCC(O)c2ccccc2)c2c(C)c(C)c(=O)oc2c1 (configuration not stated) | . | . | - | . | - | .
O=c1ccc(/C=C/c2ccccc2)nn1Cc1ccc(F)cc1 | - | - | - | - | - | -
O=C(Nc1ccccc1C(=O)N1CCCC1)C1COc2ccccc2O1 (configuration not stated) | - | 65.7 | - | - | - | -
O=C(C1=NN(c2ccccc2)C2C(=O)N(c3ccc(Cl)cc3)C(=O)C12)c1ccccc1 (configuration not stated) | - | - | - | - | - | -
CCOc1ccc2c(c1)C(NC(C)=O)C(=O)N2CCN1CCOCC1 (configuration not stated) | . | . | - | . | 57 | .
COc1cc2c(cc1OC)C(C)N(C(C)=O)CC2 (configuration not stated) | - | - | - | - | - | -
Cc1cc(=O)c2cc(Cl)ccc2[nH]1 | - | - | - | - | - | -
COc1ccc(CC2S/C(=N/N=C/c3ccccc3O)NC2=O)cc1 (configuration not stated) | - | . | - | - | 58 | .
COc1ccc(-c2cc3nc4ccccc4n3c(N)c2C#N)cc1 | - | . | - | - | 57 | .
Cc1ccc2c(c1C)NC(C(=O)O)C1CC=CC21 (configuration not stated) | . | . | - | . | 58.1 | .
Cc1nn(CCC#N)c(NC(=O)c2ccc(Cl)cc2Cl)c1P(=O)(Nc1ccc([N+](=O)[O-])cc1)N1CCOCC1 (configuration not stated) | - | - | 52 | - | - | -
COc1ccc2c(c1)Cc1sc(NC(=O)c3cccnc3)nc1-2 | - | - | - | - | 90 | -
CC(C(=O)O)N1C(=O)/C(=C/C=C/c2ccco2)SC1=S (configuration not stated) | - | - | - | - | 84.0 | -
Nc1nc2c(s1)CCc1c-2cnn1-c1ccccc1 | - | - | - | 15.5 | - | -
CC(=O)N(C)c1ccc(NC(=S)Nc2cccc3ccccc23)cc1 | - | - | - | - | 95 | -
CC(=O)NC1C(=O)N(CCN2CCOCC2)c2ccc(Br)cc21 (configuration not stated) | . | . | - | . | 62 | .
Cc1c(N=C2C=CC(=O)c3ccccc32)c(=O)n(-c2ccccc2)n1C | - | - | - | - | - | -
COc1ccc(C2=NOC(Cn3nc(C(=O)NCc4cccc(C(F)(F)F)c4)cc3-c3ccccc3)C2)cc1 (configuration not stated) | . | . | - | . | . | .
